Assay outcomes deposited in PubChem BioAssay by several laboratories.
An excerpt weighted towards active compounds, which were near 2.9% of everything screened.
Hsp70 activator: switches on Hsp70 transcription; HeLa Hsp70 promoter luciferase reporter, luminescence; scaled: vehicle 0, proteasome-inhibitor control 100%; activation, % at 10 µM; actives 0.04% (n = 200,000);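 active means activation above the mean across all tested compounds plus 3 SD, cutoff set per campaign, cut at about 5.5% in these data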;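 further: 100% = MG132 at 30 µM as the positive control and 0% = DMSO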
S1P4 antagonist: human S1P4 receptor antagonism. O95977. S1P4-expressing cells, antagonist mode, reporter read-out. inhibition, % at 4.98 µM. actives 0.26% (n = 220,000); in the data active means inhibition above about 29%;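 further: 0% = wells stimulated with agonist and 100% = vehicle wells without agonist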
Target sequence (O95977 whole entry, looked up): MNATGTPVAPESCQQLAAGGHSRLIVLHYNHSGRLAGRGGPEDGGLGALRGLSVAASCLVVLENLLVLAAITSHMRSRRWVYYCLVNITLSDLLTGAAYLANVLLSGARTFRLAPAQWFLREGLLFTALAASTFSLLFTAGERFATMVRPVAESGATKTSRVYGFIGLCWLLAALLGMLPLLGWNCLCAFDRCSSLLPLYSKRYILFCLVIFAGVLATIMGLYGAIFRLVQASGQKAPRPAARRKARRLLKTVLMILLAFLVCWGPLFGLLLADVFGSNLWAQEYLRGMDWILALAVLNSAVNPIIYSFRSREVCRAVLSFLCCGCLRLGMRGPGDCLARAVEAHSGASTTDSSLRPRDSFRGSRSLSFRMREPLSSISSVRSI
HSF-1 act: increases HSF-1 driven luciferase reporter signal; NIH3T3-HGL HSF-1 luciferase reporter, MG132, 8 h; 100% = twice DMSO control signal; activation, % at 9 µM; actives 1.7% (n = 300,000); AID 504408;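 active means mean replicate activation of at least 50% with a set share of replicates each reaching 50%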;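 further: 0% = median of the neutral control wells and 100% = twice that signal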
HSF1 inhib: HSF1 inhibition; NIH3T3-HGL HSE-luciferase, MG132-induced, luminescence 8 h; stronger effect = lower value; activity change, negative = inhibition, % at 7.5 µM (by protocol); actives 0.77% (n = 300,000); AID 2098;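 active means more than half of replicate wells show activity change below -50%, luminescence cut by over half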;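 further: luciferase reports HSF-1 transcriptional activity via heat shock element; 0% = median of DMSO wells and -100% = zero luminescence signal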
S1P3 antag: blocks the human S1P3 receptor | AID 485 | inhibition, % at 4.98 µM | Q99500 | CHO S1P3 NFAT-BLA reporter, FRET fluorescence, antagonist mode | actives 0.27% (n = 170,000);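 active means inhibition above the plate cutoff, the mean inhibition of test wells on that plate plus 3 SD, cut at about 28% in these data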;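 further: cells challenged with S1P at its EC80 of 0.8 µM; blue over green emission ratio from cleaved BLA substrate after 4 h stimulation; 0% = S1P-stimulated wells and 100% = unstimulated DMSO-only wells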
S1P4 agonist: human S1P4 receptor agonism; O95977; S1P4-expressing cell line, agonist reporter assay; activation, % at 4.98 µM; actives 0.35% (n = 220,000); AID 1509; in the data active means activation above about 11%;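 further: 0% = DMSO vehicle and 100% = reference agonist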
Starred values were filed as active, the others as inactive; nt = no result shown.

SMILES	Hsp70 activator	S1P4 antagonist	HSF-1 act	HSF1 inhib	S1P3 antag	S1P4 agonist
O=C(NCc1ccc(C(=O)O)cc1)OCc1ccccc1	0	14	-64	-54*	11	0
CC1CN(C)C(C)CC1OC(=O)C(c1ccccc1)c1ccccc1 (stereo unspecified)	nt	nt	10	-2	nt	nt
COc1cc(C=O)ccc1OCc1ccccc1Br	0	-23	20	11	-1	2
Nc1ccc(Nc2nc3ccccc3[nH]2)cc1	nt	nt	2	-2	nt	nt
N#C/C(=C\c1cccnc1)c1nc2c(s1)CCCC2	0	23	107*	71	-8	1
CCc1c(C)sc(NC(=O)c2ccco2)c1C#N	nt	nt	3	6	nt	nt
O=C(Cc1ccccc1)N/N=C/c1ccc(S(=O)(=O)O)o1	nt	-6	-21	-7	-2	-2
O=C(NNC(=O)C1CC(c2cccnc2)=NO1)Nc1cccc(F)c1 (stereo unspecified)	0	7	-2	5	nt	3
COc1ccc(/C=C/C(=O)c2cc(Br)ccc2O)cc1OC	0	-18	66*	28	-5	-2
COc1ccc(C/C(N)=N/OC(=O)c2cccs2)cc1	0	-11	22	23	6	1
Cc1cc(C)c(C#N)c(SCc2nnc(-c3ccccc3[N+](=O)[O-])o2)n1	0	-7	36	20	10	2
Nc1cnn(Cc2ccc(F)cc2)c1	0	6	56*	30	-4	1
CCN1C(=O)C2(C(C(=O)c3cc4ccccc4o3)=C(O)C(=O)N2CCCN(C)C)c2ccccc21 (stereo unspecified)	nt	0	11	1	0	0
O=C(/C=C/Nc1ccc([N+](=O)[O-])cc1Br)c1cccc2ccccc12	0	-10	51*	19	6	0
CCn1c2ccccc2c2c3ncc4cccn4c3ccc21	nt	-1	19	11	3	8
CN(Cc1ccccc1)c1nc(N)c([N+](=O)[O-])c(NCc2ccccc2)n1	0	-20	67*	54	-2	0
COc1ccc(CCNS(=O)(=O)c2csc(C(N)=O)c2)cc1OC	nt	nt	-14	0	nt	nt
Cc1c(C(=O)Nc2ccc3c(c2)OCCO3)cnn1C	nt	nt	-65	-61*	nt	nt
C=CCN=C1NN=C(c2ccc3c(c2)OCCO3)CS1	0	-5	-63	-56*	-10	1
CCC(CC)COC(=O)C1=C(C)NC(=O)NC1c1cc(OC)ccc1OC (stereo unspecified)	nt	nt	70*	26	nt	nt
O=C1COc2ccc(OCc3ccc(F)cc3)cc21	0	3	54*	34	-13	-4
O=C(CSc1nc2c(c(=O)[nH]1)CCC2)Nc1ccc(F)cc1	nt	nt	68*	25	nt	nt
N#C/C(=C\c1cn(Cc2cccc(F)c2)c2ccccc12)C(=O)NCc1ccco1	0	-5	68*	43	-8	2
COc1ccc2c(c1)-c1nc(/N=C/c3c(O)ccc4ccccc34)sc1CC2	0	-18	63*	39	-19	3
Cc1ccc(/C(N)=N/OC(=O)c2ccco2)cc1	0	-10	55*	26	nt	-1
SMILES	Hsp70 activator	S1P4 antagonist	HSF-1 act	HSF1 inhib	S1P3 antag	S1P4 agonist
N#Cc1ccccc1NC(=O)c1ccc2c(Cl)c3c(nc2c1)CCCC3	0	-17	113*	72	6	0
CN(C(=O)COC(=O)C1CCN(S(=O)(=O)c2c(Cl)cccc2Cl)CC1)C1CCS(=O)(=O)C1 (stereo unspecified)	nt	nt	-5	1	nt	nt
CN1CCN(c2ccc(NC(=O)c3ccc(Br)o3)cc2)CC1	nt	nt	19	7	nt	nt
Clc1ccc(-c2nnc(-c3ccccc3)o2)c(Cl)c1	0	-16	23	4	1	1
N#C/C(=C\c1ccc(Cl)cc1)c1nc2ccccc2o1	0	1	75*	62	-4	0
CCOc1ccc(NC(=O)CN2CCc3cc4c(cc3C2)OCCCO4)cc1OCC	nt	nt	-6	-1	nt	nt
CSc1sccc1/C=C(/C#N)C(=O)c1ccco1	nt	nt	9	-1	nt	nt
